The panel holds about 83,000 compounds, 20% with a hit somewhere; the sample as a whole holds those more often.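 Assay: single dose, 48 h. Readout: percent growth (0 = no net growth; negative = cell death). Active: <10.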 Unmarked numbers belong to inactive results. Activity calls are given as the source filed them.

In the assay the test system is SK-OV-3 ovarian. Kind of assay: NCI-60 one-dose screen, 48 h (100 = growth as untreated, 0 = no growth, -100 = all killed). The settings on record: 10 µM unless noted.
As to `CC1(C)CC[C@]2(C(=O)N3CCOCC3)CC[C@]3(C)C(=CC[C@@H]4[C@@]5(C)C/C(=C/c6ccncc6)C(=O)C(C)(C)[C@@H]5CC[C@]43C)[C@@H]2C1`, the growth was 28.9%. Turning to `O=C(Nc1cccnc1Nc1ccc(Cl)cc1)c1cn(Cc2ccc(F)cc2)nn1`, the growth is 108%.

Regarding `C=C1C(=O)O[C@H]2[C@H]1CC/C(CNC(=O)c1cc3ccccc3[nH]1)=C\CC[C@@]1(C)O[C@@H]21`, the growth is 68%. In the case of `C=CCN=C(N)SCCCCCCSC(N)=NCC=C`, the growth was 70.4%. `CNC(=O)c1c(NC(=O)c2ccc(C(C)(C)C)cc2)sc2c(CN(C)C)c(O)ccc12`: the growth is 34.1%. For the molecule `COc1ccc(C/C(C)=C(\c2ccc(O)cc2)c2ccc(OCCN3CCCC3)cc2)cc1`, the growth is 100%. As for `S=c1ssnc1-c1cccs1`, the growth was 98.4%. For `COc1cc(/C=C/c2cc(/C=C/c3ccc(O)c(OC)c3)n(C(=O)Nc3ccc(F)cc3)n2)ccc1O`, the growth is -18.7% (active). With `COc1cc2c3c(n(CCCCNCCCn4c5c(c6cc(OC)c(OC)cc6c4=O)C(=O)c4cc6c(cc4-5)OCO6)c(=O)c2cc1OC)-c1cc2c(cc1C3=O)OCO2`, the growth was 96.3%.

Turning to `COc1cc(-c2cc(-c3ccc(Nc4ncnc5cc(Cl)ccc45)cc3)nc(N3CCN(C)CC3)n2)cc(OC)c1OC`, the growth is 114%. Turning to `COc1cc(C(=O)/C=C/c2ccc(N3CCN(C)CC3)cc2)cc(OC)c1OC`, the growth is 100%. As to `Cc1ccc2[nH]c(=O)c3c(c2c1)OC(N)=C(C#N)C31C(=O)c2cccc3cccc1c23` (stereo not given), the growth is 105%.

Regarding `Cn1c(=O)c2c(nc(NC3=NS(=O)(=O)c4ccccc43)n2Cc2ccccc2)n(C)c1=O`, the growth was 97.5%. `COc1ccc(C/C(C)=C(/c2ccc(OCCN3CCCCCC3)cc2)c2ccc(OC(=O)NCc3ccccc3)cc2)cc1`: the growth is 95.3%. The same measure for `Cn1cc(-c2csc(-c3cn(C(=O)OC(C)(C)C)c4ccccc34)n2)c2ccnc(Cl)c21`: 71.3%. As for `CCN(C(=O)N1CCN(c2cc3c(cc2F)c(=O)c(C(=O)O)cn3C2CC2)CC1)c1nc(-c2ccc(C)cc2)cs1`, the growth was -10.4% (active).

Consider `COC(=O)c1nc(-c2ccccc2)oc1S(=O)(=O)N1CCC(C(N)=O)CC1`, for which the growth is 101%.

With `CCCCSCC(=O)c1ccccc1`, the growth is 81.4%. The same measure for `Cc1ccc(Nc2nc(-c3ccc(F)cc3)c(C#N)c(=O)n2C)cc1`: 60.1%; for `COc1cccc(OC)c1Oc1c(-c2nc3ccccc3s2)c(C)nn1-c1ccccc1`: 75.3%.

Regarding `Cc1ccccc1CNc1c2ccccc2nc2ccccc12`, the growth is 40.8%. The figure for `COc1ccc2nc3ccccc3c(NCc3ccc(F)cc3)c2c1` is 37.9%; for `O=C1NC(=O)c2c1c1c3ccccc3[nH]c1c1oc3cc(Br)ccc3c21` it is 93.8%; for `COc1ccc(-c2nnc(SCC(=O)Nc3ccc(/C(C)=N\O)cc3)n2-c2ccccc2)cc1OC` it is 4.74% (active). `CC1=CCC[C@@H]2C1(C)CC[C@H](C)[C@@]2(C)CC1=CC(=O)C(SC(C)(C)C)=CC1=O` (stereo not given in full): the growth is 106%. In the case of `CCn1cc(CNc2ccc(C(=O)Nc3cc4cc(OC)c(OC)cc4c(C)n3)cc2)c(C)n1`, the growth was 86.8%.

For the molecule `CCCCN1C(=O)/C(=c2\sc3n(c2=O)NC2C(N=3)N(CC)C(=O)N2CC)c2ccccc21` (stereo not given), the growth is 77.2%. As for `NC(=O)c1c(NC(=O)c2ccc(Cl)cc2)sc2c1CCC(=O)C2`, the growth was 93%.

As for `CC1(C)CC[C@]2(C(=O)O)CC[C@]3(C)C(=CC[C@@H]4[C@@]5(C)C[C@@H](Cc6cn([C@@H]7O[C@H](CO)[C@@H](O)[C@H](O)[C@H]7O)nn6)[C@H](O)C(C)(C)[C@@H]5CC[C@]43C)[C@@H]2C1`, the growth was 89%. Turning to `CCNCc1ccc(O)c2ncccc12`, the growth was 27.9%. With `CC(C)c1ccc(C(=O)Nc2sc3cc(O)ccc3c2C#N)cc1`, the growth was 50.2%. The same measure for `CCOC(=O)c1c(NC(=O)CSc2n[nH]c3nc4ccccc4n23)sc(CC)c1C`: 97.4%; for `COc1cccc(/C=C/C(=O)c2cc3c(N)c(C(=O)Nc4cccc(Cl)c4C)sc3nc2C)c1`: 14.7%. With `Cc1nn(-c2ccccc2)c(N2CCCCC2)c1/C=N/NC(=O)Cn1c(=O)sc2ccccc21`, the growth was 89%. Regarding `COC(=O)Cc1nc(C#N)c(N(C)C)o1`, the growth is 92.7%.

For the origin of these results see PubChem BioAssay (NCI).
